In PubChem BioAssay (NCI) one finds growth data, which are given here for 9 molecules.

Test in all cases: NCI-60 one-dose screen, 48 h (100 = growth as untreated, 0 = no growth, -100 = all killed)
Test [1] relates to RPMI-8226 leukemia. The note with it: 10 µM unless noted.
In test [2] the test system is OVCAR-8 ovarian. The conditions noted are these: 10 µM unless noted.
For test [3], the system named is OVCAR-5 ovarian. The note with it: 10 µM unless noted.
For test [4], the system named is SK-OV-3 ovarian. The note with it: 10 µM unless noted.
The test system of test [5] is IGROV1 ovarian. The conditions noted are these: 10 µM unless noted.
Test [6] relates to OVCAR-3 ovarian. The note with it: 10 µM unless noted.
The subject of test [7] is HS 578T breast. The note with it: 10 µM unless noted.
In test [8] the test system is NCI/ADR-RES ovarian. The note with it: 10 µM unless noted.
Test [9] deals with T-47D breast. The conditions noted are these: 10 µM unless noted.
The subject of test [10] is MDA-MB-435 melanoma. The note with it: 10 µM unless noted.
Test [11] relates to SW-620 colon. The note with it: 10 µM unless noted.
Test [12] has as its system MCF7 breast. The conditions noted are these: 10 µM.
In test [13] the test system is HCT-116 colon. The conditions noted are these: 10 µM unless noted.
The subject of test [14] is HCC-2998 colon. The note with it: 10 µM unless noted.
Test [15] concerns KM12 colon. The note with it: 10 µM unless noted.
Test [16] concerns BT-549 breast. The note with it: 10 µM unless noted.

Structures are written as SMILES. This is part of a sample that, as a whole, favours compounds with a hit. Of some 83,000 tested, about 20% had one in any assay.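 Compound tested at a single concentration for 48 hours in 96-well plates; a percent growth value below 10 was scored as active.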 Unmarked numbers belong to inactive results. Active and inactive are the calls of the source.

With `c1ccc2cc3c(Nc4ccc(N5CCOCC5)cc4)ccnc3cc2c1`, the growth in [1] is 60.1%; in [2], 94.3%; in [3], 97%; in test [4], 107%; in test [5] it was 89.5%; in [6], 96%. Besides, the growth in test [7] was 103%; in test [8], 91.1%; in test [9], 95.5%; in test [10], 95.6%; in [11], 101%; in test [12] it was 84%. In addition, the growth in test [13] was 90.2%; in test [14], 109%; in test [15], 102%.

Regarding `O=c1oc2ccc(I)cc2c(=O)n1-c1ccc(I)cc1F`, the growth in [1] was -31.2% (active); in test [2], 9.03% (active); in test [3] it was 27.1%; in test [4], 0.665% (active); in test [5] it was 15.9%; in test [6] it was 7.88% (active). Besides, the growth in [7] was -4.47% (active); in test [8], 9.94% (active); in [9] it was -3.25% (active); in [10], -4.7% (active); in test [11] it was 8.02% (active); in test [12], 2.88% (active). The values for the growth in test [13], in test [14] and in test [15] were 2.66% (active), 21% and -10.7% (active), respectively.

`O=c1oc2ccc(Br)cc2c(=O)n1-c1ccc(Cl)cc1F`: the growth in test [1] is -25.5% (active); in test [2], 9.88% (active); in [3] it was 23.5%; in test [4], 1.82% (active); in [5], 15.7%; in test [6], 7.85% (active). In addition, the growth was -5.24% (active) in [7]; 8.34% (active) in test [8]; -1.08% (active) in test [9]; -8.83% (active) in [10]; 9.75% (active) in test [11]; 3.69% (active) in test [12]. Besides, the figures for the growth in [13], in test [14] and in [15] were 1.83% (active), 22.7% and -14.7% (active), respectively.

Consider `CCOC(=O)c1ccc2[nH]c(-c3ccccc3)cc(=O)c2c1`, for which the growth in [1] was 88.2%; in test [2] it was 97.6%; in test [3], 101%; in test [4] it was 112%; in test [6] it was 106%; in test [7], 104%. For the same molecule, the growth in test [8] is 102%; in test [9], 105%; in test [16], 103%; in [10], 107%; in test [11], 103%; in test [12], 99.8%. The values for the growth in [13], in [14] and in [15] were 99.4%, 112% and 105%, respectively.

Turning to `CCCCc1ccc(NS(=O)(=O)c2cc3c4c(c2)CCN4C(=O)CC3)cc1`, the growth in [1] was 21.9%; in [2], 15.9%; in test [3], 52.5%; in test [4] it was 30.8%; in test [5], 11.3%; in [6], 32.2%. The growth was 47.8% in test [7]; 7.47% (active) in test [8]; 25.4% in [9]; 29.6% in test [10]; 25.3% in test [11]; 16.2% in test [12]. In addition, the growth in [13] is 13.4%; in test [14], 19%; in test [15] it was 21%.

As for `O=S1(=O)CCN(Cc2ccccc2)CC1`, the growth in [1] was 102%; in [2] it was 111%; in test [3] it was 96.2%; in [4] it was 101%; in [5] it was 119%; in [6], 105%. In addition, the growth is 109% in [7]; 106% in test [8]; 93.3% in [9]; 95.7% in test [16]; 97.6% in test [10]; 103% in test [11]. For the same molecule, the growth in test [12] was 104%; in [13], 88.4%; in test [14], 101%; in test [15], 93.9%.

`Cc1ccc(Cn2c(N3CCC(C(=O)NCc4cccs4)CC3)nc3ccccc32)cc1`: the growth in test [1] is 73.7%; in test [2], 94.3%; in test [3], 107%; in [4] it was 97.4%; in test [6], 76.6%; in [7], 79.9%. The growth in [8] is 86.2%; in test [9] it was 114%; in test [16], 75%; in test [10], 90%; in [11], 93.6%; in test [12], 95.2%. The growth is 58.1% in test [13], 90.1% in test [14] and 54.8% in [15].

As for `C[n+]1c2ccccc2nc2ccc(NCCO)cc21`, the growth in test [1] was 66.8%; in test [2] it was 82.1%; in test [3], 102%; in test [5] it was 63.9%; in test [6], 79.2%; in [7], 82.7%. The growth in [8] was 86.4%; in test [9], 91.9%; in test [16], 105%; in [10], 98.4%; in test [11], 96.6%; in test [12], 84.8%. Also, the figures for the growth in test [13], in [14] and in test [15] were 94.2%, 116% and 92%, respectively.

With `O=C(Nc1ccc(Cl)cc1F)c1cc(I)ccc1O`, the growth is 3.96% (active) in test [1]; 10.1% in test [2]; 79.9% in test [3]; -4.98% (active) in [4]; 27.2% in test [5]; 10.4% in test [6]. Further, the growth in test [7] is 3.41% (active); in test [8], 11.3%; in test [9], -0.952% (active); in [10], 18.5%; in test [11], 27.4%; in test [12] it was 47%. The growth in test [13] is 21.2%; in test [15], 62%.
